Sampled rows, rich in hits. Any-hit rate of the full collection: about 3.6%.
Anthrax LF prot – Bacillus anthracis LF protease inhibitors, primary screen, biochemical, multiplex microsphere, MLPCN library; multiplex microsphere protease cleavage assay; inhibition, % at 10 µM; 360,000 compounds, 0.12% hits; Lethal factor (Bacillus anthracis), P15917; further: plate controls were buffer without enzyme for full effect and enzyme alone for no effect
MazF activator – activators of E. coli MazEF toxin-antitoxin RNase, primary screen, biochemical, fluorescence, uHTS | Endoribonuclease toxin MazF (Escherichia coli (strain K12)), P0AE70 | FAM/BHQ RNA-DNA oligo cleavage fluorescence, 5 h | activation, % at 20 µM | 350,000 compounds, 0.32% hits | AID 504720, 2011; in the data active means activation above about 50%
BoNT A protease – BoNT/A light chain protease inhibitors, primary screen, biochemical, flow cytometry, MLPCN library | Botulinum neurotoxin type A light chain protease (Clostridium botulinum A str. ATCC 3502) | multiplex microsphere protease substrate cleavage | inhibition, % at 10 µM | 360,000 compounds, 0.17% hits | AID 588499, 2011; further: plate controls were buffer without enzyme for full effect and enzyme alone for no effect
Autofluor counter – compound fluorescence in toxin protease inhibitor counterscreen | compound autofluorescence counterscreen, microsphere flow cytometry; stronger effect = higher value | fluorescence intensity (test concentration not listed) | 360,000 compounds, 3.1% hits; in the data active means fluorescence intensity above about 16000; inconclusive means no clear call, values can overlap the other calls
BoNT F protease – BoNT/F light chain protease inhibitors, primary screen, biochemical, flow cytometry, MLPCN library; Botulinum neurotoxin type F light chain protease (Clostridium botulinum); Multiplex microsphere protease cleavage assay; inhibition, % at 10 µM; 360,000 compounds, 0.22% hits; AID 588497, 2011; in the data active means inhibition above about 35%, passing the limit was not always enough; inconclusive means no clear call, values can overlap the other calls; further: plate controls were buffer without enzyme for full effect and enzyme alone for no effect
Active calls of the source: *; u = inconclusive; x = no result given. Unless noted, no stated cut-off is given here; in the data, active means inhibition above about 30%; inconclusive means no clear call, values can overlap the other calls; inactive means below that.

SMILES	Anthrax LF prot	MazF activator	BoNT A protease	Autofluor counter	BoNT F protease
Cc1ccccc1N1CC(=O)N(c2ccccc2C)CC1=O	-5	5	-1	2865	-10
O=c1cc(CSc2nnc(-c3ccco3)o2)c2ccccc2[nH]1	-8	-3	u	22171*	0
O=C(Nc1ccc(N2CCOCC2)cc1N1CCOCC1)c1cccc([N+](=O)[O-])c1	-1	3	-3	6648	u
Cc1noc(C)c1C(=O)OC(C)C(=O)Nc1ccc(C(N)=O)cc1 (stereo not given)	x	1	x	x	x
CC(C)(C)NC(=O)CSc1nnc(-c2ccco2)n1Cc1ccco1	-4	0	-1	16522*	-1
Cc1nc2ncnn2c(C)c1CCC(=O)NCCC1=CCCCC1	-2	11	-1	20756*	-2
C=CCN1C(=O)C(C)(C)Nc2ccccc21	3	-2	u	20000*	1
O=C(c1ccc(COc2ccccc2[N+](=O)[O-])o1)N1CCCCC1	-1	-2	0	19870*	-1
CCOC(=O)C1(C)CCN1C(=O)COc1ccc(C(C)(C)C)cc1 (stereo not given)	9	x	0	3412	-2
CCOC(=O)C1=CCC(c2ccc(Cl)cc2)N(S(=O)(=O)c2ccc(C)cc2)C1 (stereo not given)	0	x	0	4149	1
CCOC(=O)c1c[nH]c2c3c(ccc2c1=O)CCCC3	2	5	-5	21559*	-8
COc1cc(NC(=O)CSc2nc3ccccc3c(=O)n2C)ccc1NC(=O)c1ccco1	-12	5	12	17911*	17
CCCN(C(=O)Cc1csc(-c2ccccc2)n1)C1CCS(=O)(=O)C1 (stereo not given)	-2	0	-1	7856	2
CCN1CCN(CC(=O)c2c(C)n(C)c3ccc(OC)cc23)CC1	4	-9	1	u	3
COC(=O)c1cnn(C(=O)c2ccccc2Br)c1N	-4	-3	-1	22952*	-4
CC(C)=CC(=O)Nc1ccccc1Br	-4	0	-4	17220*	-5
COc1ccc(S(=O)(=O)N2CCCCC2c2cc(C(=O)NCc3ccccc3)no2)cc1 (stereo not given)	-3	x	0	3863	0
Cc1cc(C)c(NC(=O)CN2CCN(C)CC2)c(C)c1	-9	13	-2	4630	-12
COc1ccc(Cn2cc(CN3CCOCC3)nn2)cc1	-5	x	0	5761	-7
CSc1ccc(CN2CCN(S(=O)(=O)Cc3ccccc3)CC2)cc1	-28	-1	-103	27972*	-165
Cc1cccc(-n2c(C)cc(C=C3C(=O)c4ccccc4C3=O)c2C)c1	8	597*	7	6839	-7
O=C(CC1Sc2ccccc2NC1=O)NNc1cccc(Cl)c1Cl (stereo not given)	-3	-10	1	3712	2
CN(c1ccccc1C(=O)Nc1ccc2c(c1)OCCO2)S(C)(=O)=O	1	9	0	6096	-9
Cc1ccc2cc(C(c3nnnn3C3CCCC3)N(Cc3ccco3)Cc3cccs3)c(=O)[nH]c2c1 (stereo not given)	-3	-22	-2	24754*	-5
CCN(CC(=O)Nc1c(F)cccc1F)C(=O)c1ccc(N2C(=O)c3ccccc3C2=O)cc1	0	10	1	5086	1
SMILES	Anthrax LF prot	MazF activator	BoNT A protease	Autofluor counter	BoNT F protease
CCSc1cc(C)nc2c(-c3ccc(Cl)cc3)c(C)nn12	1	-22	-3	20908*	-4
CC1=NN(c2ccccc2)C(c2ccco2)C1 (stereo not given)	-4	-23	-1	2925	-9
O=C(C1CCCN(S(=O)(=O)c2ccccc2)C1)N1CCN(c2ccccc2)CC1 (stereo not given)	-2	5	4	3835	8
CCn1c(SCC(=O)Nc2ccccc2)nnc1-c1ccc(S(=O)(=O)N2CCOCC2)cc1	-8	2	0	9473	0
O=S(Cc1ccccc1)CC(O)(c1ccccc1)c1ccccc1 (stereo not given)	-2	-4	-2	21390*	-4
COC(=O)[C@@H](NC(=O)NCc1cccs1)C(C)C	-5	-10	3	18068*	-1
COc1cccc(C(O)c2nc(-c3ccc(Cl)cc3)cs2)c1 (stereo not given)	-2	x	0	3602	6
CCCCNC(=S)N/N=C/c1ccc(C)s1	-3	2	u	24604*	-12
CCCC(=O)Nc1c(-c2ccc(OC)cc2)c(=O)c2ccccc2n1C	-4	4	0	11300	-3
CCOc1cc(C2NC(=O)NC(C)=C2C(=O)NCc2ccccc2)c(Cl)cc1O (stereo not given)	0	7	0	20868*	1
COc1ccc(N2C(=O)C3C4C=CC(C4)C3C2=O)c(OC)c1 (stereo not given)	1	3	0	22210*	1
O=C1CSc2ccccc2N1Cc1ccc(F)cc1	-4	-1	6	21142*	14
CC(C)(C)NC(=O)c1nn2c(C(F)(F)F)cc(-c3ccccc3)nc2c1Br	-17	2	6	3602	u
CC(C)NC(=O)CSCc1c(F)cccc1Cl	-1	8	-2	16724*	-3
O=C1/C(=C/c2ccc(O)cc2)SC(=S)N1CC1CCCO1 (stereo not given)	-7	-368	2	5148	5
C=CCn1c(=O)c2ccccc2n2c(SC(C)C(N)=O)nnc12 (stereo not given)	2	3	-2	3436	-1
CC(C)Oc1ccc(OCCNC2CCCC2)cc1	0	8	2	20103*	1
Cc1cc(CNC(=O)c2cc(COc3c(F)cccc3F)on2)nn1C	0	-1	0	2443	0
O=C(CSc1nnc(-c2cccs2)n1-c1ccccc1)N1CCCC1	-2	5	-3	21472*	-3
NC(=O)c1sc2nc(N3CCCCC3)c3c(c2c1N)CCCC3	4	-5	0	16416*	-3
Cc1ccc(C)c(C(O)c2ncc(-c3ccc(C(F)(F)F)cc3)[nH]2)c1 (stereo not given)	-10	x	0	2897	0
COc1ccccc1NC(=O)Cn1nc(C(F)(F)F)c2c1CCCC2	2	-3	-2	25001*	-3
CCOc1ccc2nc3ccc4[nH]onc4c3c2c1	12	-1	u	5438	50*
O=C(CN1C(=O)NC2(CCCc3ccccc32)C1=O)Nc1ccccc1OC(F)F (stereo not given)	-2	3	0	3866	-5
NC(=O)C1CCN(C(=O)c2cc(-c3ccc(Cl)s3)nc3ccccc23)CC1	-4	-8	0	2929	-6

Compound activity as filed in PubChem.
